Calls of active or inactive are those of the source.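 How the source made its calls, unless noted: active means fluorescence slope after compound addition differing from the mean of all screened samples at 99.7% confidence, in either direction; inactive means the rest.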
Experiments:
[1] = inhibitors of TNFa-induced NFkB p65 translocation, primary screen, imaging, HUVEC, MLSMR starter and 10KST1 sets (AID 438;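 active means inhibition above 20% together with a positive visual image hit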;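 further: compound added about 3h40 before a 20 min TNFalpha stimulation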;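 on inhibition: signal is the nuclear over cytoplasmic p65 intensity ratio per well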); conditions: HUVEC TNFa-induced p65 nuclear translocation; cell count: measured here: nuclei count (cytotoxicity indicator), at 2.08 µM unless noted; inhibition: at 2 µM, stronger effect = higher value unless noted
[2] = inhibitors of mutant huntingtin aggregation, primary screen, imaging, exon1htt(103Q)mCFP cells, high-content imaging (AID 483;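 active means visual image review flags a hit and inhibition of aggregation exceeds 20%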;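 further: compound exposure lasted 3 days before fixation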;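 on nuclei count: percent of the per-plate median nuclei count of sample wells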); conditions: exon1htt(103Q)mCFP cell line, aggregate imaging, at 2 µM; inhibition of aggregation: stronger effect = higher value; nuclei count: measured here: cell count, toxicity
[3] = inhibitors of E-selectin induction by TNFa, primary screen, imaging, HUVEC, immunofluorescence, MLSMR starter and 10KST1 sets (AID 487;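 active means visually confirmed hit in the image check and inhibition above 20%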;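 on inhibition: signal is fraction of cell area covered by stained E-selectin grains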;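 on nuclei count: 100% = median nuclei count of all wells on the same plate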); conditions: HUVEC TNFalpha-induced E-selectin immunofluorescence imaging, at 2 µM; inhibition: stronger effect = higher value; nuclei count: measured here: cell number, toxicity
[4] = target: Voltage-gated potassium channel subunit beta-2 (Rattus norvegicus) (UniProt P62483); experiment: KvBeta enzyme negative modulators, primary screen, biochemical, NADPH fluorescence (AID 622;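 active means fluorescence slope higher than the sample average by over 3 SD, cut at about -0.22 in these data, passing the limit was not always enough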;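 further: slope of raw intensity against log time taken from 70 to 1610 s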); conditions: recombinant KvBeta, 4-cyanobenzaldehyde reduction, at 10 µM, stronger effect = higher value
[5] = target: Voltage-gated potassium channel subunit beta-2 (Rattus norvegicus) (UniProt P62483); experiment: KvBeta positive modulators, primary screen, biochemical, NADPH fluorescence (AID 623;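 active means NADPH fluorescence slope more negative than the mean of all samples by about 3 SD, 99.7% confidence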;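 further: fluorescence intensity change per second fitted from 20 to 320 s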); conditions: Recombinant KvBeta, NADPH fluorescence decrease slope, 10 min; at 10 µM; stronger effect = lower value
[6] = target: Alpha-2C adrenergic receptor (Homo sapiens) (UniProt P18825); experiment: modulators of alpha2C/GIRK thallium flux, primary screen, cell-based, HEK293 alpha2C/GIRK1/2 (AID 624); conditions: thallium flux BTC fluorescence, at 10 µM, actives lie on both sides;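 further: slope of fluorescence ratio to pre-addition baseline per second over 15 to 24 s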
[7] = inhibitors of Sendai virus-induced IRF3 signaling, primary screen, TLR/RLR signaling modifier project, cell-based, Sendai virus stimulus, luciferase, 10K MLSCN set (AID 602276;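 active means inhibition at or above 50% at 10 µM; inactive means inhibition below 50%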;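 further: firefly luciferase from ISG56 promoter only with Renilla not read in this screen; 0% = Sendai virus plus DMSO and 100% = medium plus DMSO without virus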); conditions: HEK293 RL24 IRF3 luciferase reporter, at 10 µM, stronger effect = higher value
[8] = inhibitors of poly I:C-induced TLR3 signaling, primary screen, cell-based, poly I:C stimulus, luciferase, 10K MLSCN set (AID 602277;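 active means inhibition of the reporter signal at or above 50%; inactive means inhibition below 50%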); conditions: HEK293-TLR3 RL24 IRF3 luciferase reporter, at 10 µM, stronger effect = higher value

Chain of Alpha-2C adrenergic receptor (Homo sapiens) (P18825 whole entry, looked up): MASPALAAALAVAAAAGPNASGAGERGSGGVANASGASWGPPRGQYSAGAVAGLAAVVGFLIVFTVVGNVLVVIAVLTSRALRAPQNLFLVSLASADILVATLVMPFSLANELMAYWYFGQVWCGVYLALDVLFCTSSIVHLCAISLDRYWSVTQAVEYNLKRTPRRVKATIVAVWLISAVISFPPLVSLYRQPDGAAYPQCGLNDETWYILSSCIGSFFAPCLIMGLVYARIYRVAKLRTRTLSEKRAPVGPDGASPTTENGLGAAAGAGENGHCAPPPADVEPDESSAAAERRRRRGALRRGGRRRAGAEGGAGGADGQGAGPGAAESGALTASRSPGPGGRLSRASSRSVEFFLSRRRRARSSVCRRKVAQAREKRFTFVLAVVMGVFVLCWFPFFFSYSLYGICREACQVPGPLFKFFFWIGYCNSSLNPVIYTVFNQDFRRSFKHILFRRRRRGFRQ
Chain of Voltage-gated potassium channel subunit beta-2 (Rattus norvegicus) (P62483 whole entry, looked up): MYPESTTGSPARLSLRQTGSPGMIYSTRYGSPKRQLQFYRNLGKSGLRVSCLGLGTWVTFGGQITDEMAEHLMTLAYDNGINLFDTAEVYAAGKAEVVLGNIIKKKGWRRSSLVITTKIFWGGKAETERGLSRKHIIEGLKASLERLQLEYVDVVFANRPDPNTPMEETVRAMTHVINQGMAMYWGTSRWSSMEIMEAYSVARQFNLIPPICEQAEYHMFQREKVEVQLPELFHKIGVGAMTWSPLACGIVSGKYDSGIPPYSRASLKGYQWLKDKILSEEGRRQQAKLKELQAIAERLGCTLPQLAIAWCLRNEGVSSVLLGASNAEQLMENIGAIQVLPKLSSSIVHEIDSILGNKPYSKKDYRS

Structure (SMILES) | cell count [1] | inhibition [1] | inhibition of aggregation [2] | nuclei count [2] | inhibition [3] | nuclei count [3] | fluorescence slope [4] | NADPH fluorescence slope [5] | slope [6] | inhibition [7] | inhibition [8]
COc1ccc(CC[n+]2cc(/N=C(\C)[O-])on2)cc1OC | 648 | -23.5% (inactive) | -6% (inactive) | 130% | 48.2% (inactive) | 95.3% | -0.574 (inactive) | 6e-06 (inactive) | 0.00583 (inactive) | 7.77% (inactive) | 25.3% (inactive)
Cc1cc(OCC(=O)O)c2c3c(c(=O)oc2c1)CCCC3 | 361 | 5.7% (inactive) | -15% (inactive) | 92.2% | -74% (inactive) | 87.1% | -0.117 (active) | -1.4e-05 (inactive) | 0.00624 (inactive) | -0.949% (inactive) | -5.67% (inactive)
O=C1CC(N2CCC(n3c(=O)[nH]c4ccccc43)CC2)C(=O)N1c1ccc(F)cc1 (stereo not drawn) | 366 | 3.6% (inactive) | 6.3% (inactive) | 90.7% | -52.5% (inactive) | 93.7% | -0.315 (inactive) | 1.5e-05 (inactive) | 0.0029 (inactive) | 6.41% (inactive) | 18.8% (inactive)
Cc1nc2ccccc2c(=O)n1-c1ccc(F)cc1 | 321 | -5% (inactive) | 7.1% (inactive) | 111% | -36.4% (inactive) | 111% | -0.456 (inactive) | 4.9e-06 (inactive) | 0.00327 (inactive) | 7.2% (inactive) | 36.9% (inactive)
Cc1ccc(CC2C(=O)N(C)C(=O)N(C)C2=O)s1 | 451 | 2.6% (inactive) | 2% (inactive) | 109% | 40.2% (inactive) | 101% | -0.471 (inactive) | -4.3e-05 (inactive) | 0.00411 (inactive) | 1.08% (inactive) | 25% (inactive)
CCC(=NCCCN1CCOCC1)c1c(O)n(Cc2ccccc2)c(=O)[nH]c1=O | 481 | 0.8% (inactive) | 8.2% (inactive) | 101% | -36.6% (inactive) | 167% | -0.629 (inactive) | -2.2e-05 (inactive) | 0.00745 (inactive) | -4.98% (inactive) | 1.2% (inactive)
C[C@H]1CCCC(=O)CCC/C=C/c2cc(O)cc(O)c2C(=O)O1 | 420 | 6.1% (inactive) | 4.4% (inactive) | 93.9% | -42% (inactive) | 108% | -0.55 (inactive) | -7.2e-05 (inactive) | 0.00303 (inactive) | 13.5% (inactive) | 8.12% (inactive)
CCCCn1c(O)c(C(C)=NC(Cc2c[nH]c3ccccc23)C(=O)OC)c(=O)[nH]c1=O (stereo not drawn) | 536 | -3.4% (inactive) | 9.6% (inactive) | 79.6% | 33.5% (inactive) | 112% | -0.499 (inactive) | 1.8e-05 (inactive) | 0.00457 (inactive) | 0.703% (inactive) | 14.9% (inactive)
CC(C)OCCCNC(=O)c1c(N)n(CC2CCCO2)c2nc3ccccc3nc12 (stereo not drawn) | 430 | -6.7% (inactive) | -14.6% (inactive) | 75% | -83% (inactive) | 196% | -0.0369 (inactive) | 2e-05 (inactive) | 0.00623 (inactive) | 11.4% (inactive) | 19.9% (inactive)
CC(C)(C)C(O)C(Oc1ccc(Cl)cc1)n1cncn1 (stereo not drawn) | 268 | 4.3% (inactive) | 5.1% (inactive) | 93% | -5.1% (inactive) | 131% | -0.592 (inactive) | -2.7e-05 (inactive) | 0.00646 (inactive) | 15.5% (inactive) | 32.5% (inactive)
O=C(NCc1ccccn1)c1ccccc1Cl | 627 | -0.6% (inactive) | 2.9% (inactive) | 111% | -26.1% (inactive) | 92.5% | -0.532 (inactive) | -5.9e-05 (inactive) | 0.00536 (inactive) | 10.8% (inactive) | 10.8% (inactive)
CCN1CCN(Cc2cc(Br)cc(OC)c2O)CC1 | 579 | 3.6% (inactive) | 20.4% (inactive) | 99.4% | -82.5% (inactive) | 123% | -0.441 (inactive) | -4e-05 (inactive) | 0.00663 (inactive) | -7.48% (inactive) | 5.42% (inactive)
CCCCN1C(=O)NC(=O)C2(Cc3c(nc4c(C)cccn4c3=O)N3CCc4ccccc4C32)C1=O (stereo not drawn) | 373 | -0.5% (inactive) | -11.7% (inactive) | 106% | -176% (inactive) | 111% | -0.482 (inactive) | -4.8e-05 (inactive) | 0.0045 (inactive) | 14% (inactive) | 32.3% (inactive)
Cc1ccc(-c2nc(CS(=O)CC(=O)N3CCC4(CC3)OCCO4)c(C)o2)cc1 (stereo not drawn) | 704 | -30.6% (inactive) | -2.4% (inactive) | 99.4% | -4.2% (inactive) | 101% | -0.62 (inactive) | -2.5e-05 (inactive) | 0.00606 (inactive) | 16.5% (inactive) | 19.1% (inactive)
CC1(C)C(c2ccccc2)=NC(c2cccnc2)N1O (stereo not drawn) | 309 | 8.2% (inactive) | -17.9% (inactive) | 108% | 17.6% (inactive) | 99.6% | -0.495 (inactive) | -6.7e-05 (inactive) | 0.00634 (inactive) | 14.6% (inactive) | 25.5% (inactive)
CCC(C(=O)N1CCC2(CC1)OCCO2)c1ccccc1 (stereo not drawn) | 391 | 8.2% (inactive) | 18.1% (inactive) | 111% | -81.6% (inactive) | 99.5% | -0.381 (inactive) | -2.6e-05 (inactive) | 0.00492 (inactive) | 14.2% (inactive) | 7.25% (inactive)
Cc1cnn(C2CCN(C)CC2)c1N | 791 | -7.4% (inactive) | -22.3% (inactive) | 75.4% | 0.5% (inactive) | 110% | -0.495 (inactive) | 1.3e-05 (inactive) | 0.00651 (inactive) | -8.1% (inactive) | 14.8% (inactive)
C=CCn1c(O)c(C(C)=Nc2ccc(N(CC)CC)cc2)c(=O)[nH]c1=O | 327 | 2.5% (inactive) | -15.3% (inactive) | 102% | -33.7% (inactive) | 109% | -0.492 (inactive) | 2.3e-05 (inactive) | 0.00389 (inactive) | 21.7% (inactive) | 25.5% (inactive)
Cc1cccc(N2CCc3c2nc2ccccc2c3N)c1 | 731 | -6.5% (inactive) | -7.8% (inactive) | 98% | -54.5% (inactive) | 112% | -0.113 (active) | -9.7e-06 (inactive) | 0.00452 (inactive) | 15.5% (inactive) | 31.6% (inactive)
Cc1cccc(C2=NCC(=O)N(CC(=O)NCc3ccco3)c3sc4c(c32)CCCC4)c1 | 291 | 14.7% (inactive) | 13.6% (inactive) | 92.1% | -48.4% (inactive) | 87.3% | -0.56 (inactive) | -8.4e-05 (inactive) | 0.00582 (inactive) | 14.4% (inactive) | 49.8% (inactive)
COc1ccc(CC2C(=O)NC(=O)NC2=O)c(OC)c1 | 757 | 1.7% (inactive) | -24.3% (inactive) | 105% | -3.4% (inactive) | 105% | -0.406 (inactive) | 5.3e-05 (inactive) | 0.00731 (inactive) | -6.04% (inactive) | -0.414% (inactive)
COC(=O)CC1(Cc2ccccc2)C(=O)NC(=O)NC1=O | 641 | -6.3% (inactive) | 12.4% (inactive) | 78% | -73.6% (inactive) | 140% | -0.579 (inactive) | -2.7e-05 (inactive) | 0.00355 (inactive) | 17.2% (inactive) | 21.5% (inactive)
Cc1ccccc1-n1c(O)c(C=NCCN2CCOCC2)c(=O)[nH]c1=O | 335 | -9.5% (inactive) | -8.6% (inactive) | 138% | -110% (inactive) | 135% | -0.432 (inactive) | -2.7e-05 (inactive) | 0.00516 (inactive) | 1.33% (inactive) | -0.798% (inactive)
CCCCn1c(O)c(C(CC)=Nc2cccc(C(=O)O)c2)c(=O)[nH]c1=O | 688 | -5.8% (inactive) | 9.5% (inactive) | 86.6% | -25.6% (inactive) | 105% | -0.382 (inactive) | 2.4e-05 (inactive) | 0.00652 (inactive) | 9.53% (inactive) | 9.91% (inactive)
c1ccc(C2CC3CC(c4ccco4)N2O3)cc1 (stereo not drawn) | 301 | -1.4% (inactive) | 0% (inactive) | 108% | -68.5% (inactive) | 118% | -0.514 (inactive) | -2.8e-05 (inactive) | 0.00573 (inactive) | 9.13% (inactive) | 16.9% (inactive)
Cc1ccc(C2SCC(=O)Nc3c2c(=O)[nH]n3C2CCOC(C)(C)C2)cc1 (stereo not drawn) | 378 | -0.6% (inactive) | -18.2% (inactive) | 128% | -20.4% (inactive) | 111% | -0.37 (inactive) | -3.9e-05 (inactive) | 0.00325 (inactive) | 18% (inactive) | 29.8% (inactive)
C=CCn1c(O)c(C(C)=NCc2cccnc2)c(=O)[nH]c1=O | 364 | -1% (inactive) | 15.3% (inactive) | 96% | -99.8% (inactive) | 162% | -0.429 (inactive) | -4.2e-05 (inactive) | 0.00457 (inactive) | 9.61% (inactive) | 32.6% (inactive)
O=C(Cn1ncc2c3ccccc3n(Cc3ccc(F)cc3)c2c1=O)N1CCC2(CC1)OCCO2 | 454 | 2.9% (inactive) | -17.5% (inactive) | 74.9% | -167% (inactive) | 130% | -0.295 (inactive) | -5.2e-05 (inactive) | 0.00589 (inactive) | 7.71% (inactive) | 2.33% (inactive)

Reference: PubChem BioAssay
